# Source: PubChem
# An excerpt weighted towards active compounds, which were near 6% of everything screened.
# DRD3 antagonist = D3 dopamine receptor (human) antagonism; P35462; max response, negative = inhibition, %; D3R cells, DiscoveRx beta-arrestin luminescence, antagonist mode; stronger effect = lower value; 2.5% of 360,000 active; in the data active = max response below about -50%; inconclusive = no clear call, values can overlap the other calls
#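 Cells expressing the human receptor were seeded at 1500 cells/well, incubated overnight at 37 degrees C in 5% CO2, then exposed to library compounds with dopamine controls for 90 minutes at 37 degrees C before luminescent detection.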
# DRD3 agonist = D3 dopamine receptor (human) agonism. P35462. D3R DiscoveRx beta-arrestin cells, luminescence, 90 min. max activation, %. 0.58% of 410,000 active. AID 652048; in the data active = max activation above about 30%
#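 Agonist mode: compounds and dopamine controls were applied to plated cells for 90 min at 37 degrees C after an overnight attachment at 1500 cells/well. Luminescent read-out followed 30 - 60 minutes at room temperature with DiscoveRx detection reagent.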
# D1 antagonist = human D1 dopamine receptor antagonism; P21728; HEK293 TREx D1 cells, calcium flux, dopamine EC80; stronger effect = lower value; activity change, negative = inhibition, % at 10 µM; 3.2% of 360,000 active; AID 504652; in the data active = activity change below about -30%
# Target sequence (P21728 whole entry, looked up): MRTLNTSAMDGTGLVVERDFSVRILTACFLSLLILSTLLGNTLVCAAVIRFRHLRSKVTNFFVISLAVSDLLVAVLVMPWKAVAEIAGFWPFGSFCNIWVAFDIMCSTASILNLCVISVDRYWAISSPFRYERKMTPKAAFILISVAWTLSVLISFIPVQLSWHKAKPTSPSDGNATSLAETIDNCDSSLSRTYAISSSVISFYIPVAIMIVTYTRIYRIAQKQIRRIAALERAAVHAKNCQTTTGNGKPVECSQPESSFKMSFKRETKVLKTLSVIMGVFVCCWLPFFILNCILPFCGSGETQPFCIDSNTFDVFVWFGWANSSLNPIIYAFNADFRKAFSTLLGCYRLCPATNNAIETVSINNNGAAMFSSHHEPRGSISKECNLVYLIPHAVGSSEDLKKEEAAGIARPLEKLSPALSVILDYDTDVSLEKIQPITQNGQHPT
#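 Tetracycline-induced HEK293 Trex D1 cells, force-coupled to calcium, dye-loaded; compounds added and read 180 s, then EC80 dopamine added and calcium flux tracked kinetically another 180 s.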
# D1 potentiator = enhances dopamine response at the human D1 receptor; HEK293 TREx D1 cells, calcium flux, dopamine EC20 potentiation; AID 504651; 0.036% of 360,000 active; potentiation, % at 10 µM; P21728; in the data active = potentiation above about 30%
# D1 ag = human D1 receptor agonism | P21728 | HEK293 T-REx D1 cells, calcium flux, agonist mode | activation, % at 2 µM | 1% of 360,000 active; in the data active = activation above about 30%
#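 Tetracycline-induced HEK293 TREx D1 cells, force-coupled to calcium signalling, were dye-loaded with a no-wash calcium kit. Compound was pin-added after a 10 s baseline. Fluorescence was read kinetically at 1 cycle/s for 180 s, with calcium rises flagged as agonism.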
# Numbers stand for hits; . = inactive; ? = inconclusive; / = no result given; ! = repeats disagree.
SMILES,DRD3 antagonist,DRD3 agonist,D1 antagonist,D1 potentiator,D1 ag
Cc1ccc(Cn2c(SCc3ccc(C(=O)NC4CCCCC4)cc3)nc3ccncc32)cc1,/,.,.,.,.
S=c1nc(C2CCCCC2)[nH][nH]1,.,.,-50.4,.,.
COc1ccc(CNC(=O)Cn2nc(C(F)(F)F)c(Br)c2C)cc1,.,.,.,.,.
O=C(CCCN=C1NS(=O)(=O)c2ccccc21)OCC(=O)c1ccc(F)cc1,.,.,.,.,56
O=C(O)Cn1cc(/C=C2/NC(=O)N(c3ccc(Cl)cc3)C2=O)c2ccccc21,.,.,.,.,.
Cc1ccc(CNC(=O)c2cc(=O)c3ccccc3o2)cc1,.,.,-35.4,/,.
Oc1[nH]c2ccccc2c1N=NC(=S)NCCc1ccccc1,.,.,-30.3,.,.
Oc1cccc(NC(=S)N=Nc2c(O)[nH]c3ccccc23)c1,.,.,-31.2,.,.
Cc1ccc(CCNC(=O)CCCn2c(=O)c3cccn3c3ccc(F)cc32)cc1,/,.,.,.,.
Cc1ccc(CN2CCCn3nc(C(=O)NCc4ccc(N(C)C)cc4)cc3C2=O)cc1,/,.,.,.,.
COc1ccc(CCN(C)C2CCCN(C(=O)c3sccc3C)C2)cc1OC (centres undefined),-64,.,.,.,.
CCC1CCCN1Cn1cnc2c([nH]c3ccc(OC)cc32)c1=O (centres undefined),-72.8,.,.,.,.
Cn1c(=O)c(C(N)=S)cn(-c2ccccc2)c1=O,.,.,.,.,.
COc1ccc(NC(=O)CC2C(=O)N(c3cccc(OC)c3)C(=O)N2Cc2ccc3c(c2)OCO3)cc1 (centres undefined),/,.,.,.,.
CCc1ccc2oc(-c3cc(NC(=O)c4cc([N+](=O)[O-])ccc4N4CCOCC4)ccc3Cl)nc2c1,/,.,.,.,.
COc1cc2oc(=O)cc(CN3CCN(c4ccccc4OC)CC3)c2cc1Cl,-50,.,/,/,/
O=C(Cc1ccccc1)Nc1sc2c(c1C(=O)Nc1ccc(Cl)cc1)CCCC2,/,.,.,.,.
C=C(CN(C)C)C(=O)c1cc(OC)c(OC)cc1OC,?,.,/,/,/
O=C(/C=C/c1ccccc1)NC(N1CCOCC1)C(Cl)(Cl)Cl (centres undefined),.,.,-34,.,.
CC(=O)c1cccc(OCC(O)CNCCc2ccc(Cl)cc2)c1 (centres undefined),.,.,.,.,.
COc1ccc(N2CCN(C(=O)c3ccc(Cl)c(S(=O)(=O)N4CCOCC4)c3)CC2)cc1,.,.,/,/,/
COc1cccc(NC(=O)Cn2cc(C(=O)C3CCCCC3)c3ccccc32)c1,/,.,.,.,.
CC(C)c1ccccc1NC(=S)NC1CCN(Cc2ccccc2)CC1,-79,.,.,.,.
Fc1ccccc1CSc1nnnn1-c1ccc2c(c1)OCO2,.,.,-35,.,.
COc1ccccc1NC(=O)CSc1nnnn1Cc1ccccc1,.,.,.,.,.
SMILES,DRD3 antagonist,DRD3 agonist,D1 antagonist,D1 potentiator,D1 ag
CCCN(CCC)CCCNC(=O)c1ccc2c(c1)N(CC)C(=O)c1ccccc1S2=O (centres undefined),-93.4,.,.,.,.
COc1ccc(CN(C(=O)Cc2coc3ccc(C)cc23)C2CCS(=O)(=O)C2)cc1 (centres undefined),/,.,.,.,.
O=C(CN1C(=O)NC2(CCCCCC2)C1=O)c1ccc(Cl)cc1,.,.,.,.,.
O=C(NCc1ccccc1Cl)C(=O)NCC(c1cccs1)S(=O)(=O)c1cccs1 (centres undefined),/,.,/,.,.
O=C(NN1CCCC1)NS(=O)(=O)c1ccc(Cl)cc1,/,.,/,/,/
Cc1ccc(N=Nc2[nH]c3ccccc3c2O)cc1,.,.,.,.,52
COc1cc2c(cc1OC)C1C/C(=N\O)C(CC(C)C)CN1CC2 (centres undefined),-58.1,.,-67.4,.,.
Cc1ccc(CN(Cc2ccco2)C(=O)c2oc3c(C)c(C)ccc3c2C)cc1,/,.,.,.,.
CCSc1nc(=O)n(-c2ccccc2)c(C)c1C(C)=O,?,.,.,.,.
NC(=O)CC[C@@H]1NC(=O)[C@@H]2CCCN2C(=O)c2cc([N+](=O)[O-])cc(I)c2NCCC[C@@H](C(N)=O)NC1=O,.,44,.,.,.
CCN1CCCC1CNC(=O)c1cc2c(-c3cccc(OC)c3)nn(C)c2s1 (centres undefined),-72,.,.,.,.
CO/N=C(\C(=O)N[C@@H]1C(=O)N2C(C(=O)OCOC(=O)C(C)(C)C)=C(/C=C\c3scnc3C)CS[C@H]12)c1csc(N)n1,/,.,/,/,/
Cc1nc2ccccn2c1C(=O)N/N=C/c1cc(C)n(-c2ccc(Br)cc2)c1C,.,.,-47.4,.,.
O=C(O)CCCC(=O)Nc1ccc(Br)cc1,.,.,.,.,.
COc1ccc(CCn2c3c(c(=O)[nH]c2=O)C(NC(=O)c2ccccc2F)(C(F)(F)F)C(=O)N3)cc1OC (centres undefined),/,.,.,.,.
O=C(COc1ccccc1F)Nc1ccc2oc(-c3cccc(Cl)c3)nc2c1,/,.,.,.,.
Cc1nnc(SCC(=O)NC2CC2)s1,.,.,-48,.,.
COc1ccc(CCNC(=O)CCn2c(=O)c3ccccc3n(Cc3cc(C)ccc3C)c2=O)cc1OC,/,.,.,.,.
Fc1ccc(C2CCNCC2COc2ccc3c(c2)OCO3)cc1 (centres undefined),.,.,.,.,38
CC1CCN(S(=O)(=O)c2ccc(NC(=O)c3cccs3)cc2)CC1,.,.,.,.,.
CCCS(=O)(=O)N1CCN(CC2CC3C=CC2C3)CC1 (centres undefined),.,.,.,.,.
O=C(CNS(=O)(=O)c1ccc(Br)s1)N1CCN(c2ccc(F)cc2)CC1,.,.,-51!,.,.
Cc1cc(C)n(-c2ccc(C(=O)Nc3cccnc3Cl)cc2)n1,.,.,-41,.,.
CC(C)(C)c1nnc2sc(SCC(=O)NCc3ccco3)nn2c1=O,.,.,-32,/,.
Cc1ccc(C)c(N2CCN(Cc3csc(C)c3)CC2)c1,/,.,.,.,.
O=C(Oc1coc(CSc2ncccn2)cc1=O)c1cccc([N+](=O)[O-])c1,.,.,.,.,.
O=C(CCN1CCC(c2ccccc2)C1)c1cccs1 (centres undefined),-66.2,.,.,.,.
O=C(Nc1cc(Cl)ccc1Cl)C1(c2cccs2)CCOCC1,/,.,/,.,.
Cc1[nH]c2ccccc2c1/C=N/n1cnnc1,.,.,.,.,.
CCOc1ccc(NC(=O)Cn2cc(C(=O)c3ccc(F)cc3)c(=O)c3cc4c(cc32)OCCO4)cc1,/,.,.,.,.
